Source: the supplement of paper PMC10849652
The full data set covers some 7,900 targets. This sample favours those with a hit. About 0.6% of all pairs of compound and target were hits.

Experiments:
Test in all cases: log2 fold change, soluble protein after heating vs DMSO (PISA); higher = thermal stabilisation; K562 cells, 10 uM, 30 min; active = over 0.2 and 3.5 SD of the protein, either way, in both replicates (recomputed)
[1] = compound: CS(=O)(=O)c1ccc(-c2cnc(N)c(C(=O)Nc3ccccc3)n2)cc1
Outline: (§1)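 For each measurement, 10 μM compound was applied for 30 min to K562 cells at 2×10^6 cells/mL. Aliquots were heated for 3 min across 48°C-58°C, pooled, and extracted in PBS with 0.5% NP-40 at 4°C; the supernatant after 21,000xg for 90 min was soluble protein. This was quantified by TMTpro 16plex LC-MS/MS with channel sums equalised, and thermal stability was reported relative to control samples from duplicates, on a log2 fold-change scale.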

[2] = compound: C[C@@H](Oc1cc(-c2cnn(C3CCNCC3)c2)cnc1N)c1c(Cl)ccc(F)c1Cl [crizotinib]
Outline: as §1

[3] = compound: C[C@@H]1COCCN1C2=NC(=NC(=C2)C3(CC3)S(=O)(=O)C)C4=C5C=CNC5=CC=C4
Outline: as §1

[4] = compound: C[C@H](C1=CC=C(C=C1)C(=O)NC2=C3C=CNC3=NC=C2)N
Outline: as §1

[5] = compound: C[C@H](Nc1ncnc2nc[nH]c12)c1cc2cccc(Cl)c2c(=O)n1-c1ccccc1 [duvelisib]
Outline: as §1

[6] = compound: Cc1cc(Nc2cc(CN3CCOCC3)c3nc(C)c(Cc4ccc(Cl)cc4F)n3n2)n[nH]1 [gandotinib]
Outline: as §1

[7] = compound: Cc1cc(Nc2cc(N3CCN(C)CC3)nc(Sc3ccc(NC(=O)C4CC4)cc3)n2)n[nH]1 [tozasertib]
Outline: as §1

[8] = compound: Cc1cc(SCc2sc(-c3ccc(C(F)(F)F)cc3)nc2C)ccc1OCC(=O)O
Outline: as §1

[9] = compound: Cc1ccc(-n2nc(C(C)(C)C)cc2NC(=O)Nc2ccc(OCCN3CCOCC3)c3ccccc23)cc1 [doramapimod]
Outline: as §1

[10] = compound: Cc1ccc(C(=O)N(CCCN)[C@@H](c2nc3cc(Cl)ccc3c(=O)n2Cc2ccccc2)C(C)C)cc1 [ispinesib]
Outline: as §1

[11] = compound: Cc1ccc(NC(=O)c2ccc(CN3CC[C@H](N(C)C)C3)c(C(F)(F)F)c2)cc1Nc1nccc(-c2cncnc2)n1 [bafetinib]
Outline: as §1

[12] = compound: Cc1cccc(CC(=O)N2CCc3c2ccc(-c2cn(C)c4ncnc(N)c24)c3F)n1
Outline: as §1

[13] = compound: Cc1cn(-c2cc(NC(=O)c3ccc(C)c(Nc4nccc(-c5cccnc5)n4)c3)cc(C(F)(F)F)c2)cn1 [nilotinib]
Outline: as §1

[14] = compound: Cc1nc(Nc2n[nH]c3c2CN(C(=O)N[C@H](CN(C)C)c2ccccc2)C3(C)C)c2sccc2n1
Outline: as §1

[15] = compound: Cc1nc(Nc2ncc(C(=O)Nc3c(C)cccc3Cl)s2)cc(N2CCN(CCO)CC2)n1 [dasatinib]
Outline: as §1

[16] = compound: Cc1ncc(-c2ccnc(Nc3ccc(S(C)(=O)=O)cc3)n2)n1C(C)C
Outline: as §1

[17] = compound: Cn1cc(-c2ccc3c(c2)CCN3C(=O)Cc2cccc(C(F)(F)F)c2)c2c(N)ncnc21
Outline: as §1

[18] = compound: Cn1cc(-c2ccc3nnc(C(F)(F)c4ccc5ncccc5c4)n3n2)cn1
Outline: as §1

[19] = compound: Cn1cncc1[C@@](N)(c1ccc(Cl)cc1)c1ccc2c(c1)c(-c1cccc(Cl)c1)cc(=O)n2C [tipifarnib]
Outline: as §1

[20] = compound: FC(F)(F)c1ccc(/C=C/c2nc(COc3ccc(CCCCn4ccnn4)cc3)co2)cc1 [mubritinib]
Outline: as §1

Measured: log2 fold change

POLD1 (UniProt P28340)
UniProt P28340, sequence (P28340 whole entry, looked up): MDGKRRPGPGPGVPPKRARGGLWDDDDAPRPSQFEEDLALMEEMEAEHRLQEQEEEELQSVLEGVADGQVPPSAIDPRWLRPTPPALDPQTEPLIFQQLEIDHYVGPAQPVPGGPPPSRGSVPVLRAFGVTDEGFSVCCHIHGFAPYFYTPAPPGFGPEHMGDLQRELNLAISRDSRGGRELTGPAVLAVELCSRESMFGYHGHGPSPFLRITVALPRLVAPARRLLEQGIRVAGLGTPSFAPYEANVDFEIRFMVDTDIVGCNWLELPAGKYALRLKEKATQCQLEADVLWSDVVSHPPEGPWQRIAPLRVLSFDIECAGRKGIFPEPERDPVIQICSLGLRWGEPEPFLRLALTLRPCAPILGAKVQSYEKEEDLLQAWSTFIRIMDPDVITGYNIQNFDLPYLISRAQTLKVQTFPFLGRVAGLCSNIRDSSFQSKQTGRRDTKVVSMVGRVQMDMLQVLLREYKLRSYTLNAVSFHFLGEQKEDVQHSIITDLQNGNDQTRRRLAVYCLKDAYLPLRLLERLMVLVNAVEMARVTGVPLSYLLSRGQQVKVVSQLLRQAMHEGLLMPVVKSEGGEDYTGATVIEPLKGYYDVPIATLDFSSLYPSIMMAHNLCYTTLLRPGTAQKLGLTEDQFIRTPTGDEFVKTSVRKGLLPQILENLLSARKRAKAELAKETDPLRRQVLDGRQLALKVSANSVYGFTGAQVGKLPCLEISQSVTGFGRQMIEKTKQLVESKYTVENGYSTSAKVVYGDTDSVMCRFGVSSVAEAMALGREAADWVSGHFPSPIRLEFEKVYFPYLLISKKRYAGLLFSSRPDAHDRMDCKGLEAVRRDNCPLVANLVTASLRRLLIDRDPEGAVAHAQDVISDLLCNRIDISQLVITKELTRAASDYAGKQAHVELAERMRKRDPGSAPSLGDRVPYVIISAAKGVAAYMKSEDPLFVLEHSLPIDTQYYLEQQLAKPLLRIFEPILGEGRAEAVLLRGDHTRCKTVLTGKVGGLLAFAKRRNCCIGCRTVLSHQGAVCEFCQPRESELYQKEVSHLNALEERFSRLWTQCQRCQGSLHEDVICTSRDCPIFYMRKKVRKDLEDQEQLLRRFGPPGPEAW
inactive: [1] 0.019 | [2] -0.042 | [3] 0.041 | [4] -0.025 | [5] 0.004 | [6] 0.036 | [7] 0.016 | [8] 0.046 | [9] -0.018 | [10] -0.01 | [11] -0.055 | [12] 0.023 | [13] -0.03 | [14] -0.006 | [15] -0.049 | [16] -0.052 | [17] 0.063 | [18] 0.01 | [19] -0.066 | [20] 0.006

PECAM1 (UniProt P16284)
inactive: [1] 0.086 | [2] 0.145 | [3] 0.157 | [4] 0.034 | [5] 0.08 | [6] -0.001 | [7] -0.105 | [8] -0.03 | [9] -0.025 | [10] 0.099 | [11] -0.075 | [12] -0.011 | [13] 0.087 | [14] 0.097 | [15] 0.031 | [16] 0 | [17] -0.019 | [18] -0.013 | [19] 0.015 | [20] 0.022

PEX16 isoform 2 (UniProt Q9Y5Y5)
UniProt Q9Y5Y5, sequence (Q9Y5Y5 whole entry, looked up): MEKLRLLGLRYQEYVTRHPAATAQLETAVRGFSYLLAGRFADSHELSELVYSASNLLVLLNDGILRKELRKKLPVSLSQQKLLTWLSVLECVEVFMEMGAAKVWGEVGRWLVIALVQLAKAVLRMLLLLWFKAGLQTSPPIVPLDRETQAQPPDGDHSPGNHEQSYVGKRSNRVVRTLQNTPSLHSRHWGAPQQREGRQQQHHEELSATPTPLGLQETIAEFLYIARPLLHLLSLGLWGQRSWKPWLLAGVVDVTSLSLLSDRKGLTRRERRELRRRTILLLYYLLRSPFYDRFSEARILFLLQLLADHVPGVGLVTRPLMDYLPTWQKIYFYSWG
inactive: [1] -0.001 | [2] -0.142 | [3] 0.052 | [4] -0.072 | [5] 0.096 | [6] -0.104 | [7] 0.018 | [8] 0.057 | [9] 0.106 | [10] -0.23 | [11] -0.202 | [12] 0.016 | [13] -0.067 | [14] 0.006 | [15] 0.004 | [16] -0.006 | [17] 0.079 | [18] 0.079 | [19] -0.067 | [20] 0.174

PRKAB1 (UniProt Q9Y478)
UniProt Q9Y478, sequence (Q9Y478 whole entry, looked up): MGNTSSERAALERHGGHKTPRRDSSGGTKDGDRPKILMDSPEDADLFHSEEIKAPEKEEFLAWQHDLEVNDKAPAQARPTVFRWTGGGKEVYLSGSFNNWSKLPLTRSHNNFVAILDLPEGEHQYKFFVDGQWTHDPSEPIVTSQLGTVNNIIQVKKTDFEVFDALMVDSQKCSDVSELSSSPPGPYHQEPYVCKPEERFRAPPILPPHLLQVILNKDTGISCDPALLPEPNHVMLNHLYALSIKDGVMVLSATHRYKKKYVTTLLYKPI
active: [2] -0.252
inactive: [1] 0.013 | [3] 0.029 | [4] -0.063 | [5] 0.01 | [6] -0.057 | [7] -0.013 | [8] 0.069 | [9] 0.013 | [10] -0.013 | [11] -0.154 | [12] 0.006 | [13] -0.119 | [14] -0.162 | [15] -0.037 | [16] -0.007 | [17] 0.04 | [18] -0.026 | [19] 0.008 | [20] -0.104

POLR2D (UniProt O15514)
inactive: [1] 0.006 | [2] 0.192 | [3] -0.08 | [4] 0.038 | [5] 0.065 | [6] 0.158 | [7] -0.012 | [8] -0.068 | [9] -0.024 | [10] 0.017 | [11] 0.009 | [12] -0.076 | [13] -0.028 | [14] 0.122 | [15] -0.013 | [16] 0.202 | [17] -0.036 | [18] 0.034 | [19] -0.01 | [20] 0.052

PRKAR1B (UniProt P31321)
UniProt P31321, sequence (P31321 whole entry, looked up): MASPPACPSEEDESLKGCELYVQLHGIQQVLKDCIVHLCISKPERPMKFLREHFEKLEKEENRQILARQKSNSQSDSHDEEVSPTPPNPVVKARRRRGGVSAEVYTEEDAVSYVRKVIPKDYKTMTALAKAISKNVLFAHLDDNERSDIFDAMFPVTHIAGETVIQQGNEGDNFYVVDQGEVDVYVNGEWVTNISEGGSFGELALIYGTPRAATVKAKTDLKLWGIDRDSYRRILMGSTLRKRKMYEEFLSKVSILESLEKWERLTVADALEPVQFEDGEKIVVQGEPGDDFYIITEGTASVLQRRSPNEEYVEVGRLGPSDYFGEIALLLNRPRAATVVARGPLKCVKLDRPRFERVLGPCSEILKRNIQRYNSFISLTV
inactive: [1] 0.137 | [2] 0.132 | [3] 0.071 | [4] 0.123 | [5] 0.199 | [6] 0.095 | [7] 0.136 | [8] -0.011 | [9] -0.03 | [10] -0.072 | [11] 0.132 | [12] -0.015 | [13] 0.062 | [14] 0.012 | [15] -0.013 | [16] 0.097 | [17] 0.018 | [18] 0.126 | [19] 0.147 | [20] -0.286

PIKFYVE (UniProt Q9Y2I7)
inactive: [1] -0.016 | [2] -0.068 | [3] 0.096 | [4] 0.073 | [5] 0.005 | [6] -0.062 | [7] -0.005 | [8] 0.091 | [9] 0.023 | [10] -0.061 | [11] -0.031 | [12] 0.153 | [13] -0.015 | [14] 0.045 | [15] -0.061 | [16] -0.092 | [17] 0.005 | [18] 0.031 | [19] 0.108 | [20] 0.017

POTEI (UniProt P0CG38)
active: [9] -0.739
inactive: [1] -0.009 | [2] 0.109 | [3] 0.241 | [4] -0.096 | [5] 0.019 | [6] -0.019 | [7] 0.032 | [8] -0.021 | [10] 0.131 | [11] -0.052 | [12] -0.02 | [13] 0.046 | [14] -0.049 | [15] 0.087 | [16] 0.043 | [17] -0.005 | [18] -0.003 | [19] -0.019 | [20] 0.004

PLA2G15 (UniProt Q8NCC3)
inactive: [1] 0 | [2] -0.163 | [3] -0.008 | [4] 0.015 | [5] -0.038 | [6] -0.036 | [7] -0.075 | [8] -0.016 | [9] 0.015 | [10] -0.055 | [11] -0.175 | [12] 0.05 | [13] -0.001 | [14] -0.025 | [15] -0.036 | [16] -0.028 | [17] 0.002 | [18] 0.09 | [19] 0.084 | [20] -0.05

PRIM2 (UniProt P49643)
inactive: [1] 0.078 | [2] -0.063 | [3] 0.154 | [4] 0.066 | [5] -0.038 | [6] 0.07 | [7] 0.059 | [8] 0.145 | [9] -0.06 | [10] -0.061 | [11] 0.007 | [12] -0.019 | [13] -0.063 | [14] -0.06 | [15] -0.128 | [16] 0.021 | [17] 0.015 | [18] 0.046 | [19] -0.018 | [20] 0.101

PKN1 isoform 2 (UniProt Q16512)
active: [14] -0.705
inactive: [1] 0.03 | [2] -0.233 | [3] -0.015 | [4] -0.12 | [5] 0.001 | [6] -0.165 | [7] -0.052 | [8] 0.075 | [9] 0.022 | [10] -0.065 | [11] -0.006 | [12] 0.038 | [13] -0.044 | [15] -0.154 | [16] -0.019 | [17] -0.02 | [18] -0.008 | [19] -0.046 | [20] 0.098

PIP4P2 (UniProt Q8N4L2)
UniProt Q8N4L2, sequence (Q8N4L2 whole entry, looked up): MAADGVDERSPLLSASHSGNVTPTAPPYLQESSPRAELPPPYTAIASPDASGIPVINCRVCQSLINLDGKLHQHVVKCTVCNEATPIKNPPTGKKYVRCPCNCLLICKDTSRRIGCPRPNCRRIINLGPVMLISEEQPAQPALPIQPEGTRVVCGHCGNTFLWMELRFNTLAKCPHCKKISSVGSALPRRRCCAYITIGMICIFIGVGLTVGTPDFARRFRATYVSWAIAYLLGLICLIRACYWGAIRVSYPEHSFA
active: [2] -0.3 | [10] -0.569
inactive: [1] -0.057 | [3] 0.013 | [4] -0.058 | [5] 0.068 | [6] 0.017 | [7] -0.041 | [8] 0.013 | [9] -0.032 | [11] -0.083 | [12] -0.111 | [13] 0.013 | [14] -0.003 | [15] 0.055 | [16] -0.026 | [17] -0.03 | [18] 0.014 | [19] 0.024 | [20] 0.005

PGM3 isoform 4 (UniProt O95394)
inactive: [1] 0.025 | [2] -0.098 | [3] 0.04 | [4] -0.024 | [5] 0.043 | [6] -0.034 | [7] -0.019 | [8] 0.108 | [9] 0.016 | [10] -0.09 | [11] 0.056 | [12] 0.153 | [13] -0.022 | [14] 0.021 | [15] -0.145 | [16] -0.003 | [17] 0.106 | [18] 0.02 | [19] -0.079
active: [20] 0.293

QRSL1 (UniProt Q9H0R6)
UniProt Q9H0R6, sequence (Q9H0R6 whole entry, looked up): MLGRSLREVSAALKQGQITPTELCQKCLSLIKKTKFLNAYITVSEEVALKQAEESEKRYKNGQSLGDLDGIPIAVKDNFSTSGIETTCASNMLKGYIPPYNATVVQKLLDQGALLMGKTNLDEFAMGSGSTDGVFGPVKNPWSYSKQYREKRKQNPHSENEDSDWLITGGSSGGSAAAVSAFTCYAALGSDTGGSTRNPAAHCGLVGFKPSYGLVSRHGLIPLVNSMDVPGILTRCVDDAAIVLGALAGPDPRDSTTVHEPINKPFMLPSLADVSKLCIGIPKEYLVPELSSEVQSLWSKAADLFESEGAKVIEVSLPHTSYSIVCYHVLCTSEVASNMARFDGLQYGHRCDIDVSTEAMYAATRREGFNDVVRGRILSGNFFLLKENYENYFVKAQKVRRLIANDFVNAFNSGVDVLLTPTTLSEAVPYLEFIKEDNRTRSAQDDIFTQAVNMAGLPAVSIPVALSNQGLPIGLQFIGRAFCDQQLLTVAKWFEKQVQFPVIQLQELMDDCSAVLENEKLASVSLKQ
active: [3] 0.212
inactive: [1] 0.046 | [2] -0.04 | [4] -0.023 | [5] 0.033 | [6] 0.082 | [7] -0.025 | [8] 0.024 | [9] -0.015 | [10] -0.049 | [11] -0.036 | [12] 0.048 | [13] -0.041 | [14] -0.028 | [15] -0.171 | [16] 0.045 | [17] 0.037 | [18] 0.024 | [19] 0.002 | [20] -0.102

PCYT1A (UniProt P49585)
UniProt P49585, sequence (P49585 whole entry, looked up): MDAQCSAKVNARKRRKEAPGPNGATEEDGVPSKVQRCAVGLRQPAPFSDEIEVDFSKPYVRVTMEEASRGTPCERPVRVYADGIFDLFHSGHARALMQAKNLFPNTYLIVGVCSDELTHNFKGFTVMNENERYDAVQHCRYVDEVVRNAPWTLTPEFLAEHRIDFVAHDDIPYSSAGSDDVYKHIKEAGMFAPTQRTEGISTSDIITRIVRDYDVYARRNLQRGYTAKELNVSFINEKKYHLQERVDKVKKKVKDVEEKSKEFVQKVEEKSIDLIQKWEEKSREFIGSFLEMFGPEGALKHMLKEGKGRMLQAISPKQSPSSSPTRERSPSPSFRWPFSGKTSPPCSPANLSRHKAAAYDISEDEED
active: [13] -1.47
inactive: [1] -0.031 | [2] -0.032 | [3] 0.092 | [4] -0.097 | [5] 0.081 | [6] -0.148 | [7] 0.072 | [8] 0.094 | [9] -0.008 | [10] 0.003 | [11] -0.142 | [12] 0.035 | [14] -0.129 | [15] -0.185 | [16] -0.04 | [17] 0.033 | [18] 0.001 | [19] 0.006 | [20] 0.176

PTPN23 (UniProt Q9H3S7)
UniProt Q9H3S7, sequence (Q9H3S7 whole entry, looked up): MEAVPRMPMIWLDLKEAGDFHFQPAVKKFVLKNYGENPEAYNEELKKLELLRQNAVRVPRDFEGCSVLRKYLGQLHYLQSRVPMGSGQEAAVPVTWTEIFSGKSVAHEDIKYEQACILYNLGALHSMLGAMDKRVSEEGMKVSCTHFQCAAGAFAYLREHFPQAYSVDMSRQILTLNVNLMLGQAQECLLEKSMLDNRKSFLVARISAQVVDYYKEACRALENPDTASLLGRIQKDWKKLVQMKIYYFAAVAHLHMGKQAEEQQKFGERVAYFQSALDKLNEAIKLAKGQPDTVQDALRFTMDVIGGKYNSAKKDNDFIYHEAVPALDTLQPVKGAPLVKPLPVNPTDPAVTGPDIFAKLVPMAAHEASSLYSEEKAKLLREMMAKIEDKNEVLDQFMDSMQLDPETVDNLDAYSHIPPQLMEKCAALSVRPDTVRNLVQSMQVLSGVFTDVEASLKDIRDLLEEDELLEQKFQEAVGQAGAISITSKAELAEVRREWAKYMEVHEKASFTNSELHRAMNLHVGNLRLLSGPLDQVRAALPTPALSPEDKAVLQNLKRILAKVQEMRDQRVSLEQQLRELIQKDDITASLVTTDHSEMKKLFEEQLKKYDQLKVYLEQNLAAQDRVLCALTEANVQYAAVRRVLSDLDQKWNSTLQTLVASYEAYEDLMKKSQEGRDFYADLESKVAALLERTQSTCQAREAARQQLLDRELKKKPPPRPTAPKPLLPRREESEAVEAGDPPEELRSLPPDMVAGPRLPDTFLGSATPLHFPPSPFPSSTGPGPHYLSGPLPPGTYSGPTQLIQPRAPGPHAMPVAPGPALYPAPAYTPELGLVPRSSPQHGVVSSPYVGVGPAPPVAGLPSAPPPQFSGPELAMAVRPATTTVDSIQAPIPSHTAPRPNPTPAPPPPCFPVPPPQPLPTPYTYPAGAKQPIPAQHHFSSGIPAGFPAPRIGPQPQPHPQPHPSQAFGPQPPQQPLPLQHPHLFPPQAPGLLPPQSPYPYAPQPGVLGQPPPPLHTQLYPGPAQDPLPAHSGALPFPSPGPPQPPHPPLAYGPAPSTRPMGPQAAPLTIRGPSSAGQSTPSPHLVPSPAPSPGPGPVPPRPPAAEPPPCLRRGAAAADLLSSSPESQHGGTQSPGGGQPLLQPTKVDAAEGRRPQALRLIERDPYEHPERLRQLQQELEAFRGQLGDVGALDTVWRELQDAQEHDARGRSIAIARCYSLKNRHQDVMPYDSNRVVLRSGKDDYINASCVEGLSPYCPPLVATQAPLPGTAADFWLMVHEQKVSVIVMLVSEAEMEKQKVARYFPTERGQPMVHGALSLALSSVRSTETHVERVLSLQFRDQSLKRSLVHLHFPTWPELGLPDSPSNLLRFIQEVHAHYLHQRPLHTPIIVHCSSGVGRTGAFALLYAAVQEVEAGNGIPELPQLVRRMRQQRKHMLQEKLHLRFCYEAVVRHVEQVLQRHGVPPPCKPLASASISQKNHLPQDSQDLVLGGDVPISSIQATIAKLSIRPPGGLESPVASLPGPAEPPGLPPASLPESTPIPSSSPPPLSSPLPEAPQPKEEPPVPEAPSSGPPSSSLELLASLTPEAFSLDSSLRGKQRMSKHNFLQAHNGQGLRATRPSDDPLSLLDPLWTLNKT
inactive: [1] 0.014 | [2] 0.057 | [3] 0.018 | [4] 0.027 | [5] 0.116 | [6] -0.072 | [7] 0.148 | [8] 0.13 | [9] -0.002 | [10] 0.018 | [11] 0.028 | [12] 0.053 | [13] -0.07 | [14] -0.096 | [15] -0.199 | [16] 0.059 | [17] -0.016 | [18] 0.02 | [19] -0.069 | [20] 0.034
